In PubChem BioAssay AID1159580 (chemical genetic matrix, 2015):
In all, about 5,500 compounds went through this assay and about 2,000 (36%) were called active. Not shown: some 18% with an inconclusive outcome. Cut-off read from the data, not from the text of the source: active = normalized growth mostly below about 0.91 (no sharp cut-off); inconclusive = no clear call, values can overlap the other calls; inactive = mostly above about 0.92. The list shows a part of the results.

Experiment: chemical genetic growth profiling, strain panel (AID 1159580);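 note: tested at 20 µM; growth read once vehicle control cultures reached saturation at 30 °C; 1 = growth at the plate median or of vehicle wells; lower values mean less growth of the strain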
Conditions: S. cerevisiae deletion strains, growth OD

Measured: normalized growth

COc1ccc(CN2CSC(=S)N(Cc3ccc(OC)cc3)C2)cc1
inactive: locus YAR019C, strain CDC15, hits give low values 0.952 | locus YBL105C, strain PKC1, hits give low values 0.98 | locus YBR135W, strain CKS1, hits give low values 0.972 | locus YBR136W, strain MEC1, hits give low values 0.968 | locus YBR160W, strain CDC28, hits give low values 0.974 | locus YDL017W, strain CDC7, hits give low values 0.981 | locus YDL028C, strain MPS1, hits give low values 0.951 | locus YDL101C, strain DUN1, hits give low values 0.992 | locus YDL108W, strain KIN28, hits give low values 0.955 | locus YDL132W, strain cdc53, hits give low values 0.966 | locus YDL214C, strain PRR2, hits give low values 0.937 | locus YDR052C, strain DBF4, hits give low values 0.975 | locus YDR054C, strain cdc34, hits give low values 0.961 | locus YDR226W, strain ADK1, hits give low values 0.961 | locus YDR477W, strain SNF1, hits give low values 0.958 | locus YER123W, strain YCK3, hits give low values 0.891 | locus YER133W, strain GLC7, hits give low values 0.946 | locus YFL009W, strain cdc4, hits give low values 0.957 | locus YFL029C, strain CAK1, hits give low values 0.95 | locus YFR003C, strain YPI1, hits give low values 0.967 | locus YFR019W, strain FAB1, hits give low values 0.961 | locus YFR028C, strain CDC14, hits give low values 0.957 | locus YGR040W, strain KSS1, hits give low values 0.947 | locus YGR052W, strain FMP48, hits give low values 0.996 | locus YGR092W, strain DBF2, hits give low values 0.864 | locus YHR030C, strain SLT2, hits give low values 0.97 | locus YHR079C, strain IRE1, hits give low values 0.908 | locus YHR082C, strain KSP1, hits give low values 0.999 | locus YHR205W, strain SCH9, hits give low values 0.891 | locus YIL147C, strain SLN1, hits give low values 0.95 | locus YJL095W, strain BCK1, hits give low values 0.981 | locus YJL128C, strain PBS2, hits give low values 0.952 | locus YJL157C, strain FAR1, hits give low values 0.954 | locus YJR016C, strain ILV3, hits give low values 0.965 | locus YJR066W, strain TOR1 (second series), hits give low values 0.94 | locus YJR066W, strain TOR1, hits give low values 0.998 | locus YKL048C, strain ELM1, hits give low values 0.958 | locus YKL067W, strain YNK1, hits give low values 0.954 | locus YKL101W, strain HSL1, hits give low values 0.94 | locus YKL193C, strain SDS22, hits give low values 0.964 | locus YKL203C, strain TOR2, hits give low values 0.989 | locus YLR113W, strain HOG1, hits give low values 0.91 | locus YLR133W, strain CKI1, hits give low values 0.961 | locus YLR403W, strain SFP1, hits give low values 0.927 | locus YML070W, strain DAK1, hits give low values 0.935 | locus YMR001C, strain CDC5, hits give low values 0.978 | locus YMR205C, strain PFK2 (second series), hits give low values 0.945 | locus YMR277W, strain FCP1, hits give low values 0.97 | locus YNL006W, strain LST8, hits give low values 0.945 | locus YNL020C, strain ARK1, hits give low values 0.94 | locus YNL161W, strain CBK1, hits give low values 0.987 | locus YNL183C, strain NPR1, hits give low values 0.951 | locus YNL207W, strain RIO2, hits give low values 0.964 | locus YNL222W, strain SSU72, hits give low values 0.966 | locus YNL307C, strain MCK1 (second series), hits give low values 0.905 | locus YOL078W, strain AVO1, hits give low values 0.967 | locus YOL136C, strain PFK27, hits give low values 0.956 | locus YOR061W, strain CKA2, hits give low values 0.939 | locus YOR119C, strain RIO1, hits give low values 0.985 | locus YOR231W, strain MKK1, hits give low values 0.937 | locus YOR329C, strain SCD5, hits give low values 0.979 | locus YPL031C, strain PHO85, hits give low values 0.95 | locus YPL153C, strain RAD53, hits give low values 0.931 | locus YPL204W, strain HRR25, hits give low values 0.931 | locus YPL209C, strain IPL1, hits give low values 0.966 | locus YPL256C, strain CLN2, hits give low values 0.953 | locus YPR025C, strain CCL1, hits give low values 0.98 | locus YPR106W, strain ISR1, hits give low values 0.983 | locus YPR111W, strain DBF20, hits give low values 0.979 | strain NNK1, hits give low values 0.984 | strain TSCII, hits give low values 0.964
